Screens as filed in PubChem BioAssay.
FLuc inh: blocks purified firefly luciferase enzyme activity. P08659. purified P. pyralis luciferase, luminescence, biochemical. Potency, µM (series often up to 115 µM), usual class: inhibitors. 2.5% of 76,000 active. AID 1347043; further: nearly all actives have a fitted effect of over 65% in size
Target sequence (P08659 whole entry, looked up): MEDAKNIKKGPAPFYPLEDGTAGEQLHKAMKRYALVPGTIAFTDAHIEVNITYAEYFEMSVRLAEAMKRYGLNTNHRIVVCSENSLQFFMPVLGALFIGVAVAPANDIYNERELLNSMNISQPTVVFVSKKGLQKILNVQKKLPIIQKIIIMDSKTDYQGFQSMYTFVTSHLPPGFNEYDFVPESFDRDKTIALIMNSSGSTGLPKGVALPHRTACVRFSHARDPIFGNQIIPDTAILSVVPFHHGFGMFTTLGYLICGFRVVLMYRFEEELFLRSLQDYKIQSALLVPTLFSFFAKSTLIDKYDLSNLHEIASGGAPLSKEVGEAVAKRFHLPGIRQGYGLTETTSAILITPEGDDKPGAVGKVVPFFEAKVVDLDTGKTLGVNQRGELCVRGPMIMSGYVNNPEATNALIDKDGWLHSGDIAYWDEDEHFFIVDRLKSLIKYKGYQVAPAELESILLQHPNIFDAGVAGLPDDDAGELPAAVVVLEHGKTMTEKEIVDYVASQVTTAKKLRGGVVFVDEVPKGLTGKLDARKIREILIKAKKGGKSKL
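FLuc 10nM, D-luciferin 10uM, ATP 10uM, Mg acetate 10mM, Tris acetate pH 7.5, Tween/BSA; cpd qHTS; enzyme added last; CCD luminescence.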
HEK cytotox: HEK 293 cell cytotoxicity. HEK 293 viability, ATP luminescence (CellTiter-Glo), 48-72 h. AID 1345083. 6.6% of 94,000 active. Potency, µM (titrated, usually from 115 µM), inactives show top-dose activity change, negative = cytotoxicity, usual class: inhibitors; further: nearly all actives have a fitted effect of over 60% in size
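ATP-coupled CellTiter-Glo luminescence served as viability read-out, recorded 10 min after reagent addition at room temperature. HEK 293 cells, 250 cells/well, had been incubated with pintool-transferred compound for 48 or 72 hr at 37 degree Celsius.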
NIH3T3 tox: NIH 3T3 cell cytotoxicity | NIH 3T3 viability, CellTiter-Glo ATP luminescence, 48-72 h | Potency, µM (highest dose often 96.7 µM), inactives show at the highest dose activity change, negative = cytotoxicity, most hits filed as inhibitors | 4.3% of 94,000 active | AID 1345082; further: nearly all actives have a fitted effect of over 55% in size
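Cytotoxicity is measured as loss of cellular ATP: NIH 3T3 cells (400/well) are exposed to compound for 48 or 72 hr at 37 °C, then CellTiter-Glo luminescence is imaged after 10 min at room temperature.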
hNpr1 antagonist: human Npr1 receptor antagonism | P16066 | HEK293 hNpr1 GloSensor cGMP, ANP-stimulated luminescence | Potency, µM (top dose mostly 46.3 µM), without a hit: at the top dose activity change, negative = inhibition, hits mostly inhibitors | 1.6% of 76,000 active | AID 1347048; calls by dose curve; further: nearly all actives have a fitted effect of over 60% in size
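HEK293 cells stably expressing human Npr1 and cGMP GloSensor pGS-40F, loaded 2 h with 2% GloSensor reagent, given compound 30 min at room temperature. Luminescence read before and 20 min after 0.1 nM hNppA.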
Numbers without * were called inactive; i = inactive; ? = inconclusive; · = not tested or not shown; ! = not active in a repeat; [ ] = dose if it differs, or a comment. Rows were chosen to be rich in hits. Some 11% of all compounds tested hit in one or more screens of this group. Unless noted, the call rests on the fitted dose curve; in most records, active means well fitted curve in the direction sought with a large enough effect; inconclusive means small, poorly fitted or top-dose-only effect, or another doubt; inactive means no such curve, though single readings can be large; an effect the other way counts as inactive or inconclusive. On the % scale 0 is the no-effect control and ±100 the full control effect; potency means the concentration at half of the fitted maximal effect.

SMILES	FLuc inh	HEK cytotox	NIH3T3 tox	hNpr1 antagonist
CCN1c2cc(C(=O)Nc3cccc(Br)c3)ccc2C(=O)N2CCCCCC21 (centres undefined)	i	18µM*	28µM*	-4%
Oc1cccc(-c2cc3c(cn2)NCCN(Cc2ccccc2)C3)c1	i	?	?	3%[70.6 µM]
COCCN[C@H]1C[C@@H]2c3[nH]c4ccccc4c3C[C@@H](C(=O)OC)N2[C@H](c2ccccc2)C1	i	40µM*	35µM*	-14%[70.6 µM]
CN(c1ccccc1)c1cc(=O)c2ccnc(-c3cncnc3)c2o1	i	-1%[172 µM]	79µM*	7%[70.6 µM]
CC1=C[C@@H](CNC(=O)Cn2cnnn2)[C@H](C(C)C)C[C@H]1Cc1nc2ccc(C)cc2[nH]1	i	89µM*	?	-23%[70.6 µM]
Cc1ccc(NC(=O)N2CCC(CCNC(=O)C3CCCC3)CC2)cc1F	·	-3%	-23%	·
CCCNC(=O)NC[C@@H]1C=C(C)[C@H](Cc2nc3ccc(OC)cc3[nH]2)C[C@H]1C(C)C	i	?	40µM*	?
CC(C)NC(=O)c1cc(-c2ccc(F)cc2)cn1C	i	-1%	-5%	7%
Cc1nnc(-c2cc(-c3cccc(F)c3)ccn2)n1Cc1ccccc1	i	89µM*	?	1%[70.6 µM]
COc1ccc2[nH]c3c(c2c1)CCNC31CCN(C(=O)c2sccc2C)CC1	i	?	-31%	?
O=C(NCCC1=CCCN(CCCn2cccc2)C1)c1ccco1	i	-17%	-29%	0%
CNC(=O)c1cc2cc(-c3c(C)noc3C)nc(-c3cccc(CO)c3)c2o1	i	?	?	0%[70.6 µM]
O=C(c1ccc(Cl)nc1)N1CCC(C(=O)N2CCC(N3CCOCC3=O)CC2)CC1	·	-22%	-12%	·
Clc1ccccc1Cc1nc(-c2ccc(OC3CCNC3)cc2)no1 (centres undefined)	?	18µM*	13µM*	8%
O=C(Nc1cccc2ccccc12)O[C@@H]1CO[C@H]2[C@@H]1OC[C@@H]2n1nnnc1Sc1ccccc1	i	-5%	-13%	0%
CC(C)[C@H](NC(=O)Cn1nc2c(cc1=O)CCCCC2)C(=O)O	22µM*	4%	i	5%
Cc1nc(-c2ccc(F)cc2)n(CC(=O)NCc2ccc3c(c2)OCO3)c(=O)c1CCO	i	-17%	?	-5%
CC(C)NC(=O)c1ccc2oc(-c3ccnc(Cl)c3)nc2c1	·	?	-22%[138 µM]	·
Cc1ccsc1C(=O)N1CC(Oc2ccc(-c3nc(-c4ccccc4)no3)cc2)C1	?	-3%	i	4%
COc1ccc(CC(=O)NC2CCCN(c3cc(-c4ccc(F)cc4)[nH]n3)C2)cc1 (centres undefined)	i	-10%	0%	-3%
COc1ccc(-c2nc(C3CC(=O)N(c4ccc(F)c(Cl)c4)C3)no2)c(OC)c1 (centres undefined)	i	?	?	-15%
Cc1ccc(C(=O)N[C@H]2CO[C@H]3[C@@H]2OC[C@@H]3Nc2nccc(C(C)(C)C)n2)cc1	?	63µM*	?	?
CC(NC(=O)c1cc(-c2ccncc2)cn1C)c1ccc(F)cc1 (centres undefined)	i	79µM*	-24%	-10%
Cc1ccc(NC(=O)Cn2c(N3CCC(C)CC3)nc(C)cc2=O)cc1	i	?	?	?
Fc1ccc2nc([C@H]3CCN(Cc4cccs4)C3)[nH]c2c1	40µM*	71µM*	?	?
SMILES	FLuc inh	HEK cytotox	NIH3T3 tox	hNpr1 antagonist
O=C(CCCc1ccccc1)N1CCC(C2CCNC2)CC1 (centres undefined)	35µM*	-19%	1%	1%
Cc1ccsc1CN1CCCCC12Cc1ccccc1CNC2=O (centres undefined)	·	32µM*	?	·
CCn1ncc(CN2CCCC23CCN(c2ccc(C(F)(F)F)cn2)CC3)c1C	i	?	?	0%
O=S(=O)(c1ccc(F)c(F)c1)N1CCC(C2CCNC2)CC1 (centres undefined)	i	?	-13%	-2%
O=C(NCc1ccccc1-n1ccnc1)C1CC(=O)N(Cc2cccnc2)C1 (centres undefined)	i	-1%	i	-5%
Cc1ccc(NC(=O)c2cc3c(s2)CN(C2CC2)C3)cc1	8.9µM*	?	?	-30%
CCCCN1C(=O)[C@@H]2C[C@@H](O)CN2C2(CN(Cc3ccc(F)cc3)C2)C1=O	i	3%[172 µM]	-7%[174 µM]	6%[70.6 µM]
C=CCn1cc2c3c(cccc31)[C@H](CC(C)C)N[C@H](C(=O)NC1CCCC1)C2	i	40µM*	32µM*	0%[70.6 µM]
NC(=O)CC1=C2CCCCC2N(Cc2ccccc2)C1=O (centres undefined)	i	3%	i	4%
CCN(CC)C(=O)CCC1CCN(c2cc(NC3CC3)ncn2)CC1	i	-12%	-23%	?
Cn1ccc(Nc2nccc3c(=O)cc(-c4cn[nH]c4)oc23)n1	i	?	79µM*	0%[70.6 µM]
Cc1sc2ccn(C)c(=O)c2c1C(=O)N1CCN(c2ccc(Cl)cc2)CC1	i	79µM*	-15%	-11%
C=CCNC(=O)[C@@H]1Cc2cn(CC#CC)c3cccc(c23)[C@H](CC(C)C)N1	i	?	?	0%[70.6 µM]
CC(C)(C)c1nnc(NC(=O)NCc2ccncc2)s1	i	0%	?	3%
CN(C)c1nccnc1OC1CCN(C(=O)c2ccn[nH]2)C1 (centres undefined)	25µM*	0%	i	-7%
O=c1[nH]c(C2CCCN(Cc3ccc(-c4ccccc4)cc3)C2)nc2ccc(F)cc12 (centres undefined)	i	32µM*!	?	?
O=C([C@@H]1CCCN1c1nccc(Nc2ccccc2Cl)n1)N1CCN(Cc2ccccc2)CC1	·	?	45µM*	·
Cc1noc(C)c1-c1cc2cc(CN(C)C)oc2c(Nc2ccncn2)n1	i	?	45µM*	-3%[70.6 µM]
O=C(c1ccc2nnc(-c3ccc(Cl)cc3)n2c1)N1CCN(Cc2ccccc2)CC1	·	25µM*	28µM*	·
O=C(O)[C@@H]1CN(S(=O)(=O)C2CC2)C[C@H]1c1ccccn1	i	-3%	-29%	-3%
CCC(=O)N1Cc2ccccc2CC2(CCN(CC3CCNC3)CC2)C1 (centres undefined)	·	i	i	·
Cc1cc(CN(C)Cc2cn(-c3cccc(F)c3)nc2-c2ccc(C)o2)n[nH]1	?	45µM*	?	-4%
